Experimental data from PubChem BioAssay (Tox21).
Results filed as inconclusive are left out. Activity calls are given as the source filed them. Calls come from the whole dose curve; as a rule, active = well fitted curve in the direction sought with a large enough effect in the repeat runs; inconclusive = weak or mixed curves; inactive = no such curve, though single readings can be large; an effect the other way counts as inactive or inconclusive.

Columns and labels:
[1] = qHTS RealTime-Glo MT Cell Viability Assay in HepG2 cells - 40 hour (AID 1224870); note: nearly all actives have a fitted effect of over 50% in size
Summary of the method: (§1)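 Real-time viability: cells seeded at 600 per well together with NanoLuc and cell-permeant prosubstrate, compounds added after 5 h incubation. Luminescence tracked at 0, 8, 16, 24, 32 and 40 h of exposure.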

[2] = A CellTox Green Cytotoxicity Assay to monitor cytotoxicity in HEK293 cells - 40 hour (AID 1224871); note: nearly all actives have a fitted effect of over 45% in size
Summary of the method: (§2)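 HEK293 cells premixed with CellTox Green dye were seeded at 600 cells/well and left 5 h at 37 C/5% CO2 before pin transfer of 23 nL compound in DMSO. Fluorescence from dye bound to dead-cell DNA was read during 40 h treatment.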

[3] = qHTS RealTime-Glo MT Cell Viability Assay in HEK293 cells - 16 hour (AID 1224872); note: top concentration of the series differs between compounds; nearly all actives have a fitted effect of over 50% in size
Summary of the method: (§3)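 Luminescence generated by NanoLuc from substrate produced by living HEK293 cells served as the viability signal. Each value reflects the reading at its stated time point during continuous 40 h compound exposure at 37 C.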

[4] = qHTS RealTime-Glo MT Cell Viability Assay in HepG2 cells - 8 hour (AID 1224873); note: nearly all actives have a fitted effect of over 55% in size
Summary of the method: as §1

[5] = qHTS RealTime-Glo MT Cell Viability Assay in HEK293 cells - 40 hour (AID 1224874); conditions: RealTime-Glo luminescence; max response: hits give low values; note: nearly all actives have a fitted effect of over 50% in size
Summary of the method: (§4)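 HEK293 cells mixed with RealTime-Glo reagents (NanoLuc plus cell-permeant prosubstrate) at 600 cells/well, preincubated 5 h at 37 C/5% CO2, then given 23 nL compound in DMSO. Nonlytic luminescence from viable cells was read at 0, 8, 16, 24, 32 and 40 h.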

[6] = A CellTox Green Cytotoxicity Assay to monitor cytotoxicity in HEK293 cells - 24 hour (AID 1224875); note: series mostly up to about 77 µM; nearly all actives have a fitted effect of over 45% in size
Summary of the method: as §2

[7] = A CellTox Green Cytotoxicity Assay to monitor cytotoxicity in HepG2 cells - 16 hour (AID 1224876); note: nearly all actives have a fitted effect of over 45% in size
Summary of the method: (§5)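 HepG2 cells were seeded together with the CellTox Green dye at 600 cells/well, left 5 h at 37 C/5% CO2, then given compounds in DMSO. Fluorescence from dye bound to dead-cell DNA was read repeatedly over 40 h of treatment at 37 C.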

[8] = qHTS RealTime-Glo MT Cell Viability Assay in HepG2 cells - 32 hour (AID 1224877); note: nearly all actives have a fitted effect of over 55% in size
Summary of the method: (§6)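 Tox21 10K library screened in qHTS format on HepG2 cells carrying RealTime-Glo reagents. Compounds were added after a 5 h preincubation, and the luminescent signal from continuous culture was measured repeatedly during 40 h treatment.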

[9] = A CellTox Green Cytotoxicity Assay to monitor cytotoxicity in HepG2 cells - 40 hour (AID 1224879); note: nearly all actives have a fitted effect of over 40% in size
Summary of the method: as §5

[10] = qHTS RealTime-Glo MT Cell Viability Assay in HEK293 cells - 0 hour (AID 1224880); note: top concentration of the series differs between compounds; nearly all actives have a fitted effect of over 45% in size
Summary of the method: as §4

[11] = A CellTox Green Cytotoxicity Assay to monitor cytotoxicity in HEK293 cells - 32 hour (AID 1224881); note: nearly all actives have a fitted effect of over 40% in size
Summary of the method: as §2

[12] = A CellTox Green Cytotoxicity Assay to monitor cytotoxicity in HepG2 cells - 0 hour (AID 1224882); note: nearly all actives have a fitted effect of over 35% in size
Summary of the method: as §5

[13] = A CellTox Green Cytotoxicity Assay to monitor cytotoxicity in HepG2 cells - 32 hour (AID 1224883); note: nearly all actives have a fitted effect of over 50% in size
Summary of the method: as §5

[14] = A CellTox Green Cytotoxicity Assay to monitor cytotoxicity in HEK293 cells - 8 hour (AID 1224884); note: nearly all actives have a fitted effect of over 35% in size
Summary of the method: as §2

[15] = qHTS RealTime-Glo MT Cell Viability Assay in HepG2 cells - 16 hour (AID 1224885); note: nearly all actives have a fitted effect of over 50% in size
Summary of the method: as §6

[16] = qHTS RealTime-Glo MT Cell Viability Assay in HEK293 cells - 24 hour (AID 1224886)
Summary of the method: as §3

[17] = qHTS RealTime-Glo MT Cell Viability Assay in HEK293 cells - 8 hour (AID 1224887)
Summary of the method: as §4

[18] = A CellTox Green Cytotoxicity Assay to monitor cytotoxicity in HEK293 cells - 16 hour (AID 1224888); note: nearly all actives have a fitted effect of over 35% in size
Summary of the method: as §2

[19] = qHTS RealTime-Glo MT Cell Viability Assay in HepG2 cells - 0 hour (AID 1224889); note: nearly all actives have a fitted effect of over 50% in size
Summary of the method: as §6

[20] = A CellTox Green Cytotoxicity Assay to monitor cytotoxicity in HepG2 cells - 24 hour (AID 1224878); note: nearly all actives have a fitted effect of over 45% in size
Summary of the method: as §5
% is set by controls: 0 for no effect and ±100 for the full control effect.

CC(=O)CC(C)(C)C1CCCCC1
inactive: Potency [1] | Potency [2] | Potency [3] | Potency [4] | max response [5] 9.93% | Potency [6] | Potency [7] | Potency [8] | Potency [9] | Potency [10] | Potency [11] | Potency [12] | Potency [13] | Potency [14] | Potency [15] | Potency [16] | Potency [17] | Potency [18] | Potency [19]

CCc1cccc2c(CCO)c[nH]c12
inactive: Potency [1] | Potency [2] | Potency [3] | Potency [4] | max response [5] 0.292% | Potency [6] | Potency [7] | Potency [8] | Potency [20] | Potency [9] | Potency [10] | Potency [12] | Potency [13] | Potency [14] | Potency [15] | Potency [16] | Potency [17] | Potency [18] | Potency [19]

CC(C)c1cc2c(cc1S(=O)(=O)O)[C@@]1(C)CCC[C@@](C)(C(=O)O)[C@@H]1CC2
inactive: Potency [1] | Potency [2] | Potency [3] | Potency [4] | max response [5] 1.39% | Potency [6] | Potency [7] | Potency [8] | Potency [9] | Potency [10] | Potency [11] | Potency [12] | Potency [13] | Potency [14] | Potency [16] | Potency [17] | Potency [18] | Potency [19]

COc1c(N2C[C@@H]3CCCN[C@@H]3C2)c(F)cc2c(=O)c(C(=O)O)cn(C3CC3)c12
inactive: Potency [1] | Potency [2] | Potency [3] | Potency [4] | max response [5] -3.41% | Potency [6] | Potency [7] | Potency [8] | Potency [20] | Potency [9] | Potency [10] | Potency [12] | Potency [13] | Potency [14] | Potency [15] | Potency [16] | Potency [17] | Potency [18] | Potency [19]

NC(=O)c1cn(Cc2c(F)cccc2F)nn1
inactive: Potency [1] | Potency [2] | Potency [3] | Potency [4] | max response [5] 4.6% | Potency [6] | Potency [7] | Potency [8] | Potency [9] | Potency [10] | Potency [11] | Potency [12] | Potency [13] | Potency [14] | Potency [16] | Potency [17] | Potency [18] | Potency [19]

CCN(Cc1ccncc1)C(=O)C(CO)c1ccccc1 (configuration not stated)
inactive: Potency [1] | Potency [2] | Potency [3] | Potency [4] | max response [5] 5.99% | Potency [6] | Potency [7] | Potency [8] | Potency [20] | Potency [9] | Potency [10] | Potency [11] | Potency [12] | Potency [13] | Potency [14] | Potency [16] | Potency [17] | Potency [18] | Potency [19]

CCN1CCC[C@H]1CNC(=O)c1cc(S(N)(=O)=O)ccc1OC
inactive: Potency [1] | Potency [2] | Potency [3] | Potency [4] | max response [5] -3.58% | Potency [6] | Potency [7] | Potency [8] | Potency [20] | Potency [9] | Potency [10] | Potency [12] | Potency [13] | Potency [14] | Potency [15] | Potency [16] | Potency [17] | Potency [18] | Potency [19]

C=CCOCC(CC)(CO)COCC=C
inactive: Potency [1] | Potency [2] | Potency [3] | Potency [4] | max response [5] 5.04% | Potency [6] | Potency [7] | Potency [8] | Potency [20] | Potency [9] | Potency [10] | Potency [12] | Potency [13] | Potency [14] | Potency [17] | Potency [18] | Potency [19]

FC(F)OC(Cl)C(F)(F)F (configuration not stated)
inactive: Potency [1] | Potency [2] | Potency [3] | Potency [4] | max response [5] 5.59% | Potency [6] | Potency [7] | Potency [8] | Potency [9] | Potency [10] | Potency [11] | Potency [12] | Potency [13] | Potency [14] | Potency [15] | Potency [16] | Potency [17] | Potency [18] | Potency [19]

COc1cc(C(=O)N2CCCCCCC2)cc(OC)c1OC
inactive: Potency [1] | Potency [2] | Potency [3] | Potency [4] | max response [5] 9.63% | Potency [6] | Potency [7] | Potency [8] | Potency [20] | Potency [9] | Potency [10] | Potency [11] | Potency [12] | Potency [13] | Potency [14] | Potency [16] | Potency [17] | Potency [18] | Potency [19]

c1cnc(N2CCN(Cc3ccc4c(c3)OCO4)CC2)nc1
inactive: Potency [1] | Potency [2] | Potency [3] | Potency [4] | max response [5] -13% | Potency [6] | Potency [7] | Potency [8] | Potency [20] | Potency [9] | Potency [10] | Potency [12] | Potency [13] | Potency [14] | Potency [15] | Potency [16] | Potency [17] | Potency [18] | Potency [19]

CC(C)NC(=O)NC(C)C
inactive: Potency [1] | Potency [2] | Potency [3] | Potency [4] | max response [5] 4.41% | Potency [6] | Potency [7] | Potency [8] | Potency [9] | Potency [10] | Potency [11] | Potency [12] | Potency [13] | Potency [14] | Potency [15] | Potency [16] | Potency [17] | Potency [18] | Potency [19]

COC(=O)CCSCCC(=O)OC
inactive: Potency [1] | Potency [2] | Potency [3] | Potency [4] | max response [5] 0.851% | Potency [6] | Potency [7] | Potency [8] | Potency [9] | Potency [10] | Potency [12] | Potency [13] | Potency [14] | Potency [16] | Potency [17] | Potency [18] | Potency [19]

Cn1c(N)c(N=O)c(=O)n(C)c1=O
inactive: Potency [1] | Potency [2] | Potency [3] | Potency [4] | max response [5] 4.01% | Potency [6] | Potency [7] | Potency [8] | Potency [20] | Potency [9] | Potency [10] | Potency [11] | Potency [12] | Potency [13] | Potency [14] | Potency [16] | Potency [17] | Potency [18] | Potency [19]

CCCN1CCCC[C@H]1C(=O)Nc1c(C)cccc1C
inactive: Potency [1] | Potency [2] | Potency [3] | Potency [4] | max response [5] 3.8% | Potency [6] | Potency [7] | Potency [8] | Potency [10] | Potency [11] | Potency [12] | Potency [13] | Potency [14] | Potency [16] | Potency [17] | Potency [18] | Potency [19]
